Test results from PubChem BioAssay (NCI).
This is part of a sample that, as a whole, favours compounds with a hit. Of some 79,000 tested, about 15% had one in any assay. Active and inactive are the calls of the source. Rule as the data show it: active = growth inhibition above about 70%; inactive = the rest.

How the values were obtained:
[1] = NCI Yeast Anticancer Drug Screen. Data for the rad52 strain (AID 147);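 also: 0% = growth of vehicle-treated control cultures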; details: S. cerevisiae rad52 mutant growth inhibition, hits give high values
Outline: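 Screen used a yeast mutant impaired in DNA repair. After compound exposure, growth was measured. Values reflect inhibition compared with vehicle-treated cells.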

[2] = NCI Yeast Anticancer Drug Screen. Data for the wt1 strain (AID 149);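 also: 0% = growth of vehicle-treated wt1 cultures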; details: S. cerevisiae wt1 strain (SPY 50644) growth inhibition, hits give high values
Outline: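 Measured: growth of wt1 yeast under compound versus vehicle treatment, reported as inhibition.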

[3] = NCI Yeast Anticancer Drug Screen. Data for the rad50EPP+ strain (AID 151);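 also: 0% = growth of vehicle-treated control cultures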; details: S. cerevisiae rad50 mutant strain, hits give high values
Outline: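 Exposing the rad50EPP+ strain to each compound, growth was compared with vehicle-only cultures to give inhibition.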

[4] = NCI Yeast Anticancer Drug Screen. Data for the mgt1 strain (AID 153); details: S. cerevisiae mgt1 mutant growth inhibition, hits give high values
Outline: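 Genetically defined yeast (mgt1) treated with compound; inhibition of growth expressed against vehicle-treated controls.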

[5] = NCI Yeast Anticancer Drug Screen. Data for the rad50 strain (AID 155);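 also: 0% = growth of vehicle-only cultures of the same strain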; details: S. cerevisiae rad50 strain growth inhibition, hits give high values
Outline: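 Growth of the mutant yeast was measured after compound exposure and referenced to vehicle-treated cultures.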

[6] = NCI Yeast Anticancer Drug Screen. Data for the mec2-1 strain (AID 157); details: S. cerevisiae mec2-1 strain, hits give high values
Outline: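 Readout is yeast growth inhibition, normalised to vehicle-treated controls, in the mec2-1 strain exposed to compound.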

[7] = NCI Yeast Anticancer Drug Screen. Data for the rad14 strain (AID 159);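 also: 0% = growth of vehicle-treated control cultures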; details: S. cerevisiae rad14 strain growth inhibition, hits give high values
Outline: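 Here, inhibition of yeast growth was measured after compound exposure, using a strain with a genetic defect in DNA damage repair and vehicle-treated cultures as the reference.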

[8] = NCI Yeast Anticancer Drug Screen. Data for the sgs1 mgt1 strain (AID 161);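 also: 0% = growth of cultures given vehicle only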; details: S. cerevisiae sgs1 mgt1 strain, hits give high values
Outline: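 Yeast cells carrying a defined DNA-repair defect were exposed to test compounds. Growth inhibition was measured relative to vehicle-treated controls.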

[9] = NCI Yeast Anticancer Drug Screen. Data for the CLN2oe strain (AID 163);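 also: 0% = growth of vehicle-only control cultures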; details: S. cerevisiae CLN2oe strain, hits give high values
Outline: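 Values reflect how much compound exposure reduced yeast growth, referenced to vehicle-exposed cells. Assay organism is a strain with a defined genetic change affecting cell-cycle control.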

[10] = NCI Yeast Anticancer Drug Screen. Data for the cln2 rad14 strain (AID 165);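 also: 0% = growth equal to vehicle treated cultures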; details: S. cerevisiae cln2 rad14 strain, hits give high values
Outline: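 Relative to vehicle controls, growth inhibition of compound-treated cln2 rad14 yeast was recorded.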

[11] = NCI Yeast Anticancer Drug Screen. Data for the bub3 strain (AID 167); details: S. cerevisiae bub3 mutant strain, hits give high values
Outline: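 Whole-cell yeast assay. The mutant strain was incubated with compounds, and growth inhibition was determined by comparison with vehicle-treated cells.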

[12] = NCI Yeast Anticancer Drug Screen. Data for the wt2 strain (AID 169);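 also: 0% = growth of vehicle-treated yeast cultures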; details: S. cerevisiae wt2 strain growth inhibition, hits give high values
Outline: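 Values express reduction in yeast growth under compound treatment, referenced to vehicle-treated cells.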

[13] = NCI Yeast Anticancer Drug Screen. Data for the sgs1 strain (AID 173);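 also: 0% = growth of vehicle-only control cultures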; details: S. cerevisiae sgs1 mutant, hits give high values
Outline: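 Treat defined-mutant yeast with compound; measure growth; calculate inhibition relative to vehicle-treated cells.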

[14] = NCI Yeast Anticancer Drug Screen. Data for the rad18 strain (AID 177); details: S. cerevisiae rad18 mutant growth inhibition, hits give high values
Outline: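 A genetically defined yeast mutant impaired in DNA damage repair was treated with test compounds, then its growth was measured against cultures receiving vehicle alone.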

[15] = NCI Yeast Anticancer Drug Screen. Data for the mlh1 rad18 strain (AID 175); details: S. cerevisiae mlh1 rad18 strain growth inhibition, hits give high values
Outline: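 Test agents were incubated with a yeast strain of defined genotype (DNA damage repair defect). Inhibition of growth was derived by comparison with vehicle-exposed cultures.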

[16] = at 5.0 µM (retest, dose inferred, filed as 0.5)
[17] = at 50.0 µM (retest, dose inferred, filed as 5.0)

Measured: growth inhibition

C=C1CC(CCCl)(c2ccccc2)OC1=O (stereo not drawn)
active: [1]; at 33.0 µM 88% | [1]; at 100.0 µM 99% | [2]; at 33.0 µM 84% | [2]; at 100.0 µM 98% | [3]; at 100.0 µM 92% | [4]; at 11.0 µM 78% | [4]; at 33.0 µM 98% | [4]; at 100.0 µM 99% | [5]; at 33.0 µM 91% | [5]; [17] 94% | [5]; at 50.0 µM 92.5% | [5]; at 100.0 µM 98% | [6]; at 33.0 µM 93% | [6]; [17] 98% | [6]; at 50.0 µM 93.5% | [6]; at 100.0 µM 99% | [7]; at 33.0 µM 95% | [7]; at 100.0 µM 99% | [8]; [17] 96% | [8]; at 50.0 µM 93.5% | [9]; at 33.0 µM 85% | [9]; at 100.0 µM 98% | [10]; [17] 93% | [10]; at 50.0 µM 90.9% | [11]; at 11.0 µM 76% | [11]; at 33.0 µM 96% | [11]; [17] 98% | [11]; at 50.0 µM 92.4% | [11]; at 100.0 µM 99% | [12]; at 33.0 µM 95% | [12]; at 100.0 µM 95% | [13]; at 33.0 µM 96% | [13]; at 100.0 µM 99% | [14]; at 33.0 µM 94% | [14]; at 100.0 µM 99%
inactive: [1]; at 1.2 µM -37% | [1]; at 3.7 µM -25% | [1]; at 11.0 µM 17% | [2]; at 1.2 µM -13% | [2]; at 3.7 µM -16% | [2]; at 11.0 µM 25% | [3]; at 1.2 µM 0% | [3]; at 3.7 µM 2% | [3]; at 11.0 µM 19% | [3]; at 33.0 µM 48% | [4]; at 1.2 µM -25% | [4]; at 3.7 µM -3% | [5]; at 1.2 µM 0% | [5]; at 3.7 µM 13% | [5]; [16] 4% | [5]; at 11.0 µM 33% | [6]; at 1.2 µM -4% | [6]; at 3.7 µM 16% | [6]; [16] 13% | [6]; at 11.0 µM 65% | [7]; at 1.2 µM -2% | [7]; at 3.7 µM 25% | [7]; at 11.0 µM 60% | [8]; [16] -8% | [9]; at 1.2 µM 4% | [9]; at 3.7 µM 7% | [9]; at 11.0 µM 24% | [10]; [16] 18% | [11]; at 1.2 µM -6% | [11]; at 3.7 µM 37% | [11]; [16] 37% | [12]; at 1.2 µM -22% | [12]; at 3.7 µM -20% | [12]; at 11.0 µM 38% | [13]; at 1.2 µM 4% | [13]; at 3.7 µM 2% | [13]; at 11.0 µM 59% | [14]; at 1.2 µM 0% | [14]; at 3.7 µM 13% | [14]; at 11.0 µM 61%

CC(=O)OCC(C)Cc1cc2c(cc1Br)OCO2 (stereo not drawn)
inactive: [1]; at 1.2 µM -6% | [1]; at 3.7 µM -11% | [1]; at 11.0 µM -8% | [1]; at 33.0 µM -3% | [1]; at 100.0 µM 19% | [2]; at 1.2 µM 1% | [2]; at 3.7 µM -5% | [2]; at 11.0 µM 6% | [2]; at 33.0 µM -2% | [2]; at 100.0 µM -13% | [3]; at 1.2 µM -9% | [3]; at 3.7 µM -6% | [3]; at 11.0 µM 16% | [3]; at 33.0 µM 18% | [3]; at 100.0 µM 33% | [4]; at 1.2 µM -3% | [4]; at 3.7 µM -9% | [4]; at 11.0 µM -8% | [4]; at 33.0 µM -9% | [4]; at 100.0 µM 16% | [5]; at 1.2 µM -16% | [5]; at 3.7 µM -19% | [5]; [16] 2% | [5]; at 11.0 µM -23% | [5]; at 33.0 µM -13% | [5]; [17] 19% | [5]; at 50.0 µM 31.6% | [5]; at 100.0 µM 38% | [6]; at 1.2 µM -3% | [6]; at 3.7 µM -4% | [6]; [16] 0% | [6]; at 11.0 µM -6% | [6]; at 33.0 µM -11% | [6]; [17] 37% | [6]; at 50.0 µM 3.8% | [6]; at 100.0 µM -10% | [7]; at 1.2 µM 4% | [7]; at 3.7 µM -3% | [7]; at 11.0 µM 9% | [7]; at 33.0 µM 12% | [7]; at 100.0 µM 56% | [8]; [16] 1% | [9]; at 1.2 µM -7% | [9]; at 3.7 µM -9% | [9]; at 11.0 µM -16% | [9]; at 33.0 µM -16% | [9]; at 100.0 µM -15% | [10]; [16] -1% | [10]; [17] 12% | [10]; at 50.0 µM 4.65% | [11]; at 1.2 µM -2% | [11]; at 3.7 µM 3% | [11]; [16] 7% | [11]; at 11.0 µM 2% | [11]; at 33.0 µM 2% | [11]; [17] 43% | [11]; at 50.0 µM 19.8% | [11]; at 100.0 µM 21% | [12]; at 1.2 µM -1% | [12]; at 3.7 µM 0% | [12]; at 11.0 µM 7% | [12]; at 33.0 µM 20% | [13]; at 1.2 µM -66% | [13]; at 3.7 µM -14% | [13]; at 11.0 µM 3% | [13]; at 33.0 µM 15% | [15]; [16] 1% | [14]; at 1.2 µM -9% | [14]; at 3.7 µM -8% | [14]; at 11.0 µM -10% | [14]; at 33.0 µM -10% | [14]; at 100.0 µM 13%
active: [8]; [17] 72% | [8]; at 50.0 µM 91.3% | [12]; at 100.0 µM 89% | [13]; at 100.0 µM 78% | [15]; [17] 70% | [15]; at 50.0 µM 78.8%
